Measured values published in PubChem BioAssay AID1053197 (The Scripps Research Institute Molecular Screening Center, 2014).
“And” between values parts separate entries of the source, which are not always exact repeats. Equal values may be shown once. The campaign covered roughly 370,000 compounds. About 2,600 (0.7%) were called active. The entries come from a sample that favours actives as a whole. Unmarked numbers belong to inactive results.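 The calls were made as follows: active = inhibition above a cutoff: mean of compounds within the control limits plus 3 SD of those (cut at about 17% in these data); inactive = the rest.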

Biological target: Sialate O-acetylesterase (Homo sapiens) (UniProt Q9HAT2)
Experiment: human SIAE inhibitors, primary screen, biochemical, fluorescence polarization, FP-Rh probe, 1536-well HTS (AID 1053197);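 also: 0% = plate median of compound wells and 100% = probe without SIAE protein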
Conditions: SIAE FP-Rh probe binding, at 9.66 µM, active compounds read high

Sialate O-acetylesterase (Homo sapiens), sequence (Q9HAT2 whole entry, looked up): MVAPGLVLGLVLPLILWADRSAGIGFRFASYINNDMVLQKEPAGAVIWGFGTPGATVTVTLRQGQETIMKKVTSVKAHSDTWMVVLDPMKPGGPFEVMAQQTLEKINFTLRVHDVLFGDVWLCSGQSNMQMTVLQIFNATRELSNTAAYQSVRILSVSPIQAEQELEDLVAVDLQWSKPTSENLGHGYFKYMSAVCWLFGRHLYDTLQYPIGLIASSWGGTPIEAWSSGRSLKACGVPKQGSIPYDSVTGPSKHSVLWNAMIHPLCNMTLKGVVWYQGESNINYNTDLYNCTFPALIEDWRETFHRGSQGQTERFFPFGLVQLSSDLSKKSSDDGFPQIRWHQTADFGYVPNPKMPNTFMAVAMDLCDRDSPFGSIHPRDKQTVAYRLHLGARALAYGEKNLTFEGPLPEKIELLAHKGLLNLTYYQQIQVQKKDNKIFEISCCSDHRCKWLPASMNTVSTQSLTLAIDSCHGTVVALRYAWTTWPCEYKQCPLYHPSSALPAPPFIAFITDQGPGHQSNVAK

Compound | inhibition
O=c1[nH]c(=S)n(C2CC2)c(O)c1/C=N/N1CCOCC1 | -9.2%
Nc1ccc(C(=O)N/N=C2/CN3CCC2CC3)cc1 | 21.4% (active)
Cc1ccnc(-n2c(C)cc(/C=C3\C(=O)NC(=S)N(C)C3=O)c2C)c1 | 0.93%
c1cc2c(c(NC3=NCCCS3)c1)CCCC2 | 2.24%
COC(=O)COc1cc(C)cc2oc(=O)c3c(c12)CCCC3 | -2.75%
Cc1cc(C=C2C(=O)NC(=O)NC2=O)c(C)n1-c1ccncc1 | 17.8% (active)
CO[C@H]([C@H](C)/C=C/N(C)C=O)[C@@H](C)C(=O)CC[C@H](C)[C@H](O)[C@H](C)[C@H]1OC(=O)/C=C/C(C)=C/[C@H](O)[C@H](OC)C[C@@H]2C=CC[C@@H](C[C@H](OC)[C@@]3(CO3)[C@@H](OC)C[C@@H](OC)[C@@H]1C)O2 | 9.94%
Cc1cc(C(=O)OCC(=O)Nc2c(F)cccc2F)c(C)n1C1CC1 | -0.24%
CC(C)c1ccc(-n2c(O)c(/C=N/N3CCOCC3)c(=O)[nH]c2=S)cc1 | 24.9% (active)
CCN(CC)C(=O)c1ccc(NC(=O)c2sccc2-c2ccccc2)cc1 | -4.91%
CN(C)C(=O)Oc1cc(OC(=O)N(C)C)cc(C(O)CNC(C)(C)C)c1 (stereo not given) | -1.59% and 2.18%
Cc1cccc(-n2c(O)c(/C=N/N3CCOCC3)c(=O)[nH]c2=S)c1 | 1.16%
O=S(=O)(c1ccccc1)N1CCC2CCNC2C1 (stereo not given) | -2.28%
CCOC(=O)C1(CCc2ccccc2)CCN(Cc2ccco2)CC1 | 2.93%
COC(=O)C1=C(c2ccc(F)cc2OCc2ccccc2)C[C@@H]2CC[C@H]1N2C(=O)NCc1ccc2[nH]ccc2c1 | -4.35%
